Experimental data from PubChem BioAssay AID431 (Sanford-Burnham Center for Chemical Genomics, 2006).
The whole screen tested about 63,000 compounds, of which about 1,100 (1.7%) were called active.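 Rule for the calls: active = compounds whose percent cytotoxicity in the single-dose primary screen, scaled between solvent and toxic-drug controls, exceeds 50; inactive = the rest.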 The sample as a whole holds a higher share of actives than the screen did. Measured potencies and affinities stand elsewhere.

Assay: viability loss of HPDE-C7K cells – cell-based, fluorescence, HTS, primary screen (AID 431);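 note: 0% = DMSO solvent wells and 100% = doxorubicin-treated wells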
Conditions: HPDE-C7K KRASV12 cells, Alamar Blue viability, 48 h; at 10 µM; active compounds read high

Structure (SMILES) | cytotoxicity
CCOc1cccc(C(=O)Nc2cccc(-c3nnc(-c4ccccc4)o3)c2)c1 | -9.8% (inactive)
O=C(Nc1cccnc1)C1CCCN(S(=O)(=O)c2cccc3nsnc23)C1 (stereo not given) | -2.5% (inactive)
CC(C)(C)NC(=O)NC(=O)COC(=O)COc1ccc2c(c1)CCC2 | -4.8% (inactive)
Cc1cnc(NC(=O)COc2ccccc2)s1 | 1.6% (inactive)
CCN(CC)C(=O)CSc1ncnc2c1nnn2-c1ccc(OC)cc1 | -10.4% (inactive)
CCN1CCc2c(C#N)c(N3CCOCC3)nc(NCc3ccccc3)c2C1 | -1.3% (inactive)
CCOC(=O)CSC1=C(C#N)C(c2ccccc2OC)CC(=O)N1 (stereo not given) | 30.7% (inactive)
CCCNc1nc2c(c(=O)[nH]c(=O)n2C)n1CCC(C)C | 9% (inactive)
CC(=O)c1ccc(Oc2cc(C)nc(-n3nc(C)cc3C)n2)cc1 | 56.4% (active)
CCCN(CCC)S(=O)(=O)c1ccc(C(=O)Nc2nnc(-c3cccc(OC)c3)o2)cc1 | 62.9% (active)
CCOC(=O)c1[nH]c(C)c(C(=O)Nc2cc(Cl)ccc2C)c1C | 55% (active)
CCC(c1nnnn1C(C)(C)C)N1CCN(c2cc(Cl)ccc2C)CC1 (stereo not given) | -6.4% (inactive)
COc1ccccc1CNc1ncnc2nc[nH]c12 | 4.5% (inactive)
CCn1c(=NC(=O)CSC(C)=O)sc2cc(F)ccc21 | -9.8% (inactive)
CCOc1cc(C)c(Cl)cc1S(=O)(=O)n1cnc2ccccc21 | 7.1% (inactive)
CCc1c(C)nc2ncnn2c1NCCc1ccc(OC)c(OC)c1 | -12.5% (inactive)
Oc1ccc2ccccc2c1C=NC12CN3CCN(CN(C3)C1)C2 | 0.4% (inactive)
Cc1ccc2oc(-c3ccc(NC(=O)c4ccc5c(c4)OCO5)cc3)nc2c1 | 85.1% (active)
CCn1c(Cc2ccc(OC)cc2)nnc1SCC(=O)Nc1nc2ccccc2s1 | -6.3% (inactive)
CCN1CCN(Cc2cc(=O)oc3ccc(Cl)cc23)CC1 | -11% (inactive)
O=C(C1CCCN(S(=O)(=O)c2ccc(Br)s2)C1)N1CCCCCC1 (stereo not given) | -15.2% (inactive)
Nc1nnnn1/N=C/c1cccc(Oc2ccccc2)c1 | -6.8% (inactive)
Cc1ccc(CCNc2ccccc2)c[n+]1[O-] | -10.6% (inactive)
CCN(C(=O)CSc1nnc(Cn2nnc3ccccc32)o1)c1nc(-c2ccccc2)cs1 | -0.5% (inactive)
COc1ccc(NC(=O)N(CCCN(C)C)Cc2cc3cc(OC)ccc3[nH]c2=O)cc1 | -3% (inactive)

Structure (SMILES) | cytotoxicity
O=C(c1ccc(Cl)cc1)N1CCCOC1 | 0.8% (inactive)
Cc1n[nH]c(C)c1S(=O)(=O)N1CCN(C(=O)c2ccco2)CC1 | 4% (inactive)
O=C(Nc1nccs1)C1CCN(S(=O)(=O)c2cccnc2)CC1 | -8.7% (inactive)
O=C1[C@@H]2Cc3ccccc3CN2C(=O)N1c1cccc(F)c1 | -8.3% (inactive)
CCn1c(SCC(=O)NCc2ccco2)nc2cccnc21 | -20.4% (inactive)
COc1ccc(C(=O)CSc2nnc(-c3ccccn3)n2Cc2ccco2)cc1 | 5% (inactive)
O=C(Nc1ccc2c(c1)oc1ccccc12)c1ccncc1 | 7.8% (inactive)
COC(=O)C1=C(C)NC2=C(C(=O)c3ccccc32)C1c1ccc(-c2ccc(C(=O)O)cc2)o1 (stereo not given) | 62.8% (active)
C=COC(=O)CSc1nc(-c2cccs2)ccc1C#N | 40.6% (inactive)
COc1ccc(Cl)cc1NC(=O)CN1CCC(n2nnc3cc(F)ccc32)CC1 | 5.7% (inactive)
CCc1ccc(-c2cn(-c3nc(C)cc(C)n3)c(=N)o2)cc1 | 54.8% (active)
CCCn1nnc(NC(=O)COc2ccccc2Cl)n1 | 8.6% (inactive)
O=C1CCCc2nc(N3CCN(c4ccccc4)CC3)ncc21 | 20.9% (inactive)
CCOc1ccc(NC(=O)Nc2ccc3nccnc3c2)cc1 | 8.3% (inactive)
O=C(Nc1ccccc1N1CCN(C(=O)c2ccc(Cl)cc2)CC1)c1cc2ccccc2o1 | 13.1% (inactive)
CCCOC(=O)c1ccc(OC(=O)c2ccco2)cc1 | 1.8% (inactive)
COc1ccc(-c2ccc(-c3noc(-c4ccco4)n3)c(OC)n2)cc1 | 9.8% (inactive)
COc1ccccc1OCc1ccc(C(=O)n2nc(C)c(Cl)c2C)o1 | -1.6% (inactive)
CCOCCSC1=C(C#N)C(c2cccs2)C(C(C)=O)=C(C)N1 (stereo not given) | 4.7% (inactive)
O=C(CSC1=NCCS1)Nc1ccnc2ccccc12 | -15.4% (inactive)
Cc1cnc(C(=O)Nc2ccccc2C(=O)N2CCOCC2)cn1 | 1.7% (inactive)
Cc1ccc(C2CC(=O)Nc3cc4c(cc32)OCCO4)s1 (stereo not given) | 7.5% (inactive)
COc1ccccc1-n1cnc2cc(NCc3ccco3)ccc21 | 66.4% (active)
O=C1CCCc2sc3c(c2N1)CCCCC3 | 6.3% (inactive)
N#CC1=C(N)Oc2n[nH]c(-c3cccs3)c2C1c1ccsc1 (stereo not given) | -8.3% (inactive)

Structure (SMILES) | cytotoxicity
c1cncc(-c2nn3c(-c4ccncc4)nnc3s2)c1 | -1% (inactive)
O=C(COC(=O)c1c2c(nc3ccccc13)CCCC2)Nc1ccc2c(c1)OCO2 | 53.6% (active)
CCSc1nc2c(c(=O)[nH]c(=O)n2C)n1CC(O)COc1ccccc1C (stereo not given) | -11.9% (inactive)
COC(=O)c1ccc(C)c(NC(=O)CN(c2ccc3c(c2)OCO3)S(C)(=O)=O)c1 | -3.2% (inactive)
COC(=O)c1ccc(NS(=O)(=O)c2ccc(OC)cc2)cc1 | -10.3% (inactive)
COc1ccc(-c2nnc3sc(-c4c(OC)cccc4OC)nn23)cc1 | 10.6% (inactive)
N#Cc1c(NC(=O)CSc2nnnn2C2CCCCC2)sc2c1CCCC2 | -26.1% (inactive)
COc1ccc(CCNC(=O)CSc2nc(N)c3c(C)c(C)oc3n2)cc1OC | 4.3% (inactive)
CCOC(=O)c1c(NC(=O)c2ccco2)sc2c1CCCCC2 | 11.4% (inactive)
Nc1nc(F)nc2c1ncn2[C@@H]1O[C@H](CO)[C@@H](O)[C@@H]1O | 42.7% (inactive)
CCc1ccc(CCC(=O)Nc2sc3c(c2C#N)CCCC3)o1 | 73.8% (active)
COc1cccc(C2=NOC(C(=O)NC(C)C)C2)c1 (stereo not given) | -9.8% (inactive)
COc1ccc(NC(=O)N2CCn3c2nc2ccccc23)cc1 | -17.6% (inactive)
Fc1ccc(-c2ccc(-c3nn4c(-c5ccco5)nnc4s3)o2)cc1 | 83.7% (active)
O=C(CN1CCc2ccccc2C1)Nc1ccccc1N1CCCCCC1 | 62.4% (active)
Cc1nnc(C)n1/N=C/c1cc(Br)cc(Br)c1O | 86.5% (active)
CC(=O)C1=C(C)NC(SCC(=O)c2ccc(Cl)cc2Cl)=C(C#N)C1c1ccco1 (stereo not given) | 40.7% (inactive)
Cc1ccc(CNc2ncc(-c3ccc4c(c3)OCO4)n2C)cc1 | -5.9% (inactive)
Nc1nc(Cl)nc2c1ncn2[C@@H]1O[C@H](CO)[C@@H](O)[C@H]1O | 2.5% (inactive)
O=C(NCc1ccco1)c1cccc(NC(=O)c2ccccc2)c1 | 33.2% (inactive)
Cc1cc(NC(=O)C23CCC(C)(C(=O)O2)C3(C)C)no1 (stereo not given) | 1.7% (inactive)
CCCCOC(=O)c1ccc(NC(=O)c2cnccn2)cc1 | 10.3% (inactive)
COc1ccc2c(c1OC)C(=O)N1c3ccccc3C(=O)N(c3ccccc3F)C21 (stereo not given) | 53.2% (active)
Cc1cc(Cl)ccc1OCc1nc(-c2ccc(O)cc2)n[nH]1 | 86.2% (active)
COc1ccc(OC)c2[nH]c(=O)c(CCNC(=O)CC(C)C)cc12 | -6.6% (inactive)

Structure (SMILES) | cytotoxicity
N#CC1=C(N)NC(SCC(=O)O)=C(C#N)C12CCCC2 | -1.2% (inactive)
Cc1cc(C)c2nc(SCC(=O)N3CCCCC3)c(C#N)cc2c1 | 2.7% (inactive)
Cc1ccc(C)c(N2CCN(C(=O)c3ccc(NS(=O)(=O)c4c(C)noc4C)cc3)CC2)c1 | 17.4% (inactive)
COc1ccc(/C=N/n2cc(-c3ccccc3)nc2N)cc1 | 70.8% (active)
COc1ccc(C(=O)NCC(=O)n2nc(C)cc2C)cc1OC | 13.4% (inactive)
CSC1=C(C#N)C(c2ccc(Cl)cc2)C2=C(CC(C)(C)CC2=O)N1 (stereo not given) | 2.7% (inactive)
FC(F)(F)c1cc(-c2ccco2)nc(-n2cnc3ccccc32)n1 | 41.5% (inactive)
OC(Cn1cncn1)c1ccc(Cl)cc1Cl (stereo not given) | 1.1% (inactive)
Nc1ncn(C(=O)c2ccco2)n1 | 4.4% (inactive)
CC(C)Cc1nc(C(N)=O)c2[nH]c(=O)n(-c3ccc(F)cc3)c2n1 | -1.8% (inactive)
CCc1nnc(NC(=O)c2cccc(C(=O)Nc3nnc(CC)s3)n2)s1 | 53.1% (active)
CCCC(C(=O)NC1CCCC1)N(C(=O)Cn1nnc(-c2ccc(C)o2)n1)C1CCCC1 (stereo not given) | -0.4% (inactive)
COC(=O)c1ccc(NC(=O)c2sc3nc(-c4ccccc4)cn3c2C)cc1 | -6.6% (inactive)
CC(C)(C)OC(=O)N1CCC(c2c(C(=O)O)cnn2-c2ccccc2Cl)CC1 | 1% (inactive)
O=C(NC1CCCCC1)c1ccc(Cn2cc(Br)cn2)o1 | -12.9% (inactive)
Cc1cc(Cl)ccc1OC(C)C(=O)Nc1ccccc1N1CCOCC1 (stereo not given) | -12.8% (inactive)
COc1ccc(C2C(C#N)=C(SC)NC3=C2C(=O)CC(C)(C)C3)cc1 (stereo not given) | -1.7% (inactive)
Cc1ccc(S(=O)(=O)C(C#N)c2nc3ccccc3nc2N2CCCC2)cc1C (stereo not given) | 56.7% (active)
OCCNCc1ccc(OC2CCCC2)cc1 | 5.4% (inactive)
CCOc1ccc(CN2C(=O)CCC2(C)C(=O)NCc2cccnc2)cc1 (stereo not given) | 6.9% (inactive)
COc1ccc2c(c1)N1CCN=C1N2C | -12% (inactive)
Cc1sc2nc3c4ccccc4c(NCc4ccco4)nn3c(=O)c2c1C | 66% (active)
CCOC(=O)c1[nH]c2ccc(OC)cc2c1NC(=O)C(C)N1CCSCC1 (stereo not given) | 31.2% (inactive)
COc1ccc(O)c(-c2cc(-c3cccs3)[nH]n2)c1 | 34.1% (inactive)
O=C(Nc1nc(-c2nc3ccccc3s2)cs1)c1ccco1 | 1.4% (inactive)
